Results filed as inconclusive are left out. The source made the active and inactive calls. Unless noted, the call rests on the fitted dose curve; in most records, active means well fitted curve in the direction sought with a large enough effect in the repeat runs; inconclusive means weak or mixed curves; inactive means no such curve, though single readings can be large; an effect the other way counts as inactive or inconclusive.
Legend:
[1] = target: Thyrotropin receptor (Homo sapiens) (UniProt P16473); test: qHTS assay to identify small molecule antagonists of the thyroid stimulating hormone receptor (TSHR) signaling pathway (AID 1259385; calls by dose curve; further: nearly all actives have a fitted effect of over 20% in size)
Chain of Thyrotropin receptor (Homo sapiens) (P16473 whole entry, looked up): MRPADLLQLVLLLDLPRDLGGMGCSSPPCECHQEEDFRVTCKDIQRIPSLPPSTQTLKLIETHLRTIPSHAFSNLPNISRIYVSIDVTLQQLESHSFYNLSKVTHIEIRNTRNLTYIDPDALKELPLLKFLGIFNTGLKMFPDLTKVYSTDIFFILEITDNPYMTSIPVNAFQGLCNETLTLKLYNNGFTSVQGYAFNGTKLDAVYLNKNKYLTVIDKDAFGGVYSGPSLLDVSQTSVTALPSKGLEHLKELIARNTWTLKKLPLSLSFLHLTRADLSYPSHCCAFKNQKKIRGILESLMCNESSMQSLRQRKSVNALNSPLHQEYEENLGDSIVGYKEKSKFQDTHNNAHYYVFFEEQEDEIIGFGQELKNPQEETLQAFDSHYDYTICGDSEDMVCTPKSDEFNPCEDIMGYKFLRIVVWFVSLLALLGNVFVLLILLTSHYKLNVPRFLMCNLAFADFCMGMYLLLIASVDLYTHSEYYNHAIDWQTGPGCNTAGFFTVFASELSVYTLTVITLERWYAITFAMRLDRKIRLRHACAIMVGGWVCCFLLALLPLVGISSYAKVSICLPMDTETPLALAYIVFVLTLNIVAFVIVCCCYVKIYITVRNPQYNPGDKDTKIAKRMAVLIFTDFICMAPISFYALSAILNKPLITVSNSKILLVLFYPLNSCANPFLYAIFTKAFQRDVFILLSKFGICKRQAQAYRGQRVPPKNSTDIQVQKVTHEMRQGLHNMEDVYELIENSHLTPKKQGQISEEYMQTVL
In short: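 TSHR-HEK293 cells (800/well) plated 18 h, then compounds with Ro20-1724 and TSH at 1.5 ng/mL final, 30 min at room temperature. cAMP quantified by HTRF (cAMP-d2/anti-cAMP-cryptate, 1 h); 15 concentrations in triplicate.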

[2] = qHTS assay to identify small molecule agonists of the estrogen receptor alpha (ER-alpha) signaling pathway in the presence of an antagonist - cell viability counter screen (AID 1259386);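 further: series mostly up to about 92 µM; cells exposed to compounds for 22 h at 37 °C before the viability read; nearly all actives have a fitted effect of over 30% in size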
In short: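 ICI-182,780 at 10.0nM final accompanies the compound titration (15 concentrations, 22hr, 37C) on VM7Luc4E2 cells. The CellTiter-Fluor fluorescence readout runs in the same wells as the luciferase assay.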

[3] = target: Progesterone receptor (Homo sapiens) (UniProt P06401); test: qHTS assay to identify small molecule agonists of the progesterone receptor (PR) signaling pathway (AID 1346784; calls by dose curve; further: nearly all actives have a fitted effect of over 30% in size)
Chain of Progesterone receptor (Homo sapiens) (P06401 whole entry, looked up): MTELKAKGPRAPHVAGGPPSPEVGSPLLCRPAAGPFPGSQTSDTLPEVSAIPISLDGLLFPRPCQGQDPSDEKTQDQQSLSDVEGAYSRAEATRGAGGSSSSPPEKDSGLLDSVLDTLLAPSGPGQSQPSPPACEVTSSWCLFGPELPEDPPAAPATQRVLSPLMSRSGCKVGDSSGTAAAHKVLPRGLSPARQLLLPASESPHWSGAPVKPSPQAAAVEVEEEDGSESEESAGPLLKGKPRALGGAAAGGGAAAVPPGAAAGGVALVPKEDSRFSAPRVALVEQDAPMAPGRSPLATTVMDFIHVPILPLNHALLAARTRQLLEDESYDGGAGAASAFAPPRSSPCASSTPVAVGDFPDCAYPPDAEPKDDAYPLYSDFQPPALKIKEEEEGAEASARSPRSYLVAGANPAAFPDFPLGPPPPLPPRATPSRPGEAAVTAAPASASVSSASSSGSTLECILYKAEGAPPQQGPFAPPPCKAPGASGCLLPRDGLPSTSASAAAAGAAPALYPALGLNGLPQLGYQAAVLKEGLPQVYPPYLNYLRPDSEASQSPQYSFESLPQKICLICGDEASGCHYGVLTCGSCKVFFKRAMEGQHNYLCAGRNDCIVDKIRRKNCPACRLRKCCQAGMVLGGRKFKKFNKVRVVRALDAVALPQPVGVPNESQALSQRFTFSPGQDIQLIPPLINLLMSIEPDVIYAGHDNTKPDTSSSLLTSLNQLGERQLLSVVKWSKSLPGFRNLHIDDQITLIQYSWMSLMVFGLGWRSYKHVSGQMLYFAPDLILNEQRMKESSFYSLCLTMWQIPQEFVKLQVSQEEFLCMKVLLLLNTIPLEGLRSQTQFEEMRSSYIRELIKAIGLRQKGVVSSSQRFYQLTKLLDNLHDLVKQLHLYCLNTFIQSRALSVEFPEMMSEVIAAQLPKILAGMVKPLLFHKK
In short: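 HEK 293T PR-UAS-bla reporter cells, 2% charcoal-stripped FBS; 6 hr settle at 37C/5% CO2, compound (DMSO) 16 hr, LiveBLAzer B/G FRET substrate 2 hr RT, fluorescence intensity read.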

[4] = target: Progesterone receptor (Homo sapiens) (UniProt P06401); test: qHTS assay to identify small molecule antagonists of the progesterone receptor (PR) signaling pathway (AID 1346795; active means well fitted inhibition curve with a large enough effect in the signal ratio in the repeat runs, not every such curve was filed as active; the % refers to the signal ratio)
In short: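 Beta-lactamase reporter, HEK293T PR-UAS-bla line; 2% charcoal-stripped FBS; 6 hr pre-incubation, 37C/5% CO2. Compound + R5020 1 nM final, 16 hr. LiveBLAzer B/G FRET substrate, 2 hr RT; fluorescence intensity read.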

[5] = qHTS assay to identify small molecule antagonists of the progesterone receptor (PR) signaling pathway - cell viability counter screen (AID 1346798); further: series mostly up to about 92 µM; nearly all actives have a fitted effect of over 50% in size
In short: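 Luminescence readout (CellTiter-Glo, 30 min, RT) of viability in PR-UAS-bla HEK293T cells exposed to compound and R5020 agonist for 16 hr at 37C, 5% CO2; run in the same wells as the beta-lactamase reporter read.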

[6] = qHTS assay to identify small molecule agonists of the progesterone receptor (PR) signaling pathway - cell viability counter screen (AID 1346799; calls by dose curve; further: nearly all actives have a fitted effect of over 45% in size)
In short: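 HEK293T PR-UAS-bla, 3,000 cells/well, 2% charcoal-stripped FBS; 6 h settle, compound 16 h at 37C/5% CO2; LiveBLAzer 2 h RT, then CellTiter-Glo 30 min RT, luminescence read.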

[7] = qHTS assay to identify small molecule antagonists of the TGF-beta/Smad signaling pathway - cell viability counter screen (AID 1346824); further: nearly all actives have a fitted effect of over 50% in size
In short: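 SBE-bla HEK 293T cells, incubated overnight, then compound plus 0.25 ng/mL TGF-beta1 (stock added) for 5 hr at 37 C. Viability was read in the same wells by CellTiter-Glo luminescence after 30 min at room temperature.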

[8] = qHTS assay to identify small molecule agonists of the TGF-beta/Smad signaling pathway - cell viability counter screen (AID 1346829); further: top concentration of the series differs between compounds; nearly all actives have a fitted effect of over 45% in size
In short: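 Compound-treated SBE-bla HEK 293T cells (5 hr, 37 C) were assessed for viability with CellTiter-Glo in parallel with the reporter read.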

[9] = qHTS assay to identify small molecule agonists of the TGF-beta/Smad signaling pathway (AID 1346859; active means well fitted activation curve with a large enough effect in the signal ratio in the repeat runs, not every such curve was filed as active; the % refers to the signal ratio; further: series mostly up to about 77 µM)
In short: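 Read-out: fluorescence at 460 and 530 nm (405 nm excitation) after a 2 hr room-temperature incubation with beta-lactamase FRET substrate. SBE-bla HEK 293T cells had been treated with test compounds for 5 hr at 37 C.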

[10] = Human pregnane X receptor (PXR) small molecule agonists, qHTS cell viability counter screen (AID 1346977); further: nearly all actives have a fitted effect of over 50% in size
In short: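 Fluorescence read-out (CellTiter-Fluor) of viability in PXR-Luc HepG2 cells, multiplexed with the luciferase agonist read. Compounds in DMSO added after 5hr plating; 24hr total exposure at 37C, 5% CO2.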

[11] = Caspase-3/7 induction in CHO-K1 cells by small molecules, qHTS cell viability counter screen (AID 1346979); further: nearly all actives have a fitted effect of over 35% in size
In short: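 CHO-K1 wt, 1,500 cells/well; 5hr pre-incubation 37C/5% CO2; compound pin transfer (DMSO); 16hr exposure; CellTiter-Fluor added, 1hr, fluorescence read.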

[12] = Caspase-3/7 induction in CHO-K1 cells by small molecules, qHTS assay (AID 1346980); further: nearly all actives have a fitted effect of over 15% in size
In short: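 Wild-type CHO-K1 cells exposed to compounds for 17hr at 37 C, 5% CO2. Caspase-3/7 activity then measured by Caspase-Glo 3/7 luminescence after 30min at room temperature.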

[13] = Caspase-3/7 induction in HepG2 cells by small molecules, qHTS cell viability counter screen (AID 1346981); further: series mostly up to about 92 µM; nearly all actives have a fitted effect of over 30% in size
In short: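 Multiplexed with the caspase-3/7 assay: HepG2 cells, 16 hr compound treatment, CellTiter-Fluor viability detection by fluorescence.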

[14] = target: Nuclear receptor subfamily 1 group I member 2 (Homo sapiens) (UniProt O75469); test: Human pregnane X receptor (PXR) small molecule agonists, qHTS assay (AID 1346982); further: nearly all actives have a fitted effect of over 35% in size
Chain of Nuclear receptor subfamily 1 group I member 2 (Homo sapiens) (O75469 whole entry, looked up): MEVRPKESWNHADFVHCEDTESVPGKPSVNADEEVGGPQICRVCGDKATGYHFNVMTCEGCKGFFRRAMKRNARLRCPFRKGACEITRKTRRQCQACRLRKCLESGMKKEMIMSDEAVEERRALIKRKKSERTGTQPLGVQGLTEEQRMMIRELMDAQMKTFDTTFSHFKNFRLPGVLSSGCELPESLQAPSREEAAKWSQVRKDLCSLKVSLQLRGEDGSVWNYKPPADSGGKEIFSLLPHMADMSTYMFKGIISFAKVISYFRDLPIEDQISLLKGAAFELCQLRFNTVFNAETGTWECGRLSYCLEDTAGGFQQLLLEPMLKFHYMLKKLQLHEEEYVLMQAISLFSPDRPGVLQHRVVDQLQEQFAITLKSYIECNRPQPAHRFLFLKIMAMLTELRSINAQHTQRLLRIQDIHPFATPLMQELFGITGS
In short: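 We seeded PXR-Luc HepG2 cells in assay medium containing 5% charcoal-stripped FBS, added compounds 5 hr later, incubated 24 hr, and read luminescence with ONE-Glo reagent.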

[15] = target: Thyrotropin-releasing hormone receptor (Homo sapiens) (UniProt P34981); test: qHTS assay to identify small molecule antagonists of the thyrotropin-releasing hormone receptor (TRHR) signaling pathway (AID 1346877; active means well fitted inhibition curve with a large enough effect in the repeat runs, not every such curve was filed as active; further: series mostly up to about 51 µM)
Chain of Thyrotropin-releasing hormone receptor (Homo sapiens) (P34981 whole entry, looked up): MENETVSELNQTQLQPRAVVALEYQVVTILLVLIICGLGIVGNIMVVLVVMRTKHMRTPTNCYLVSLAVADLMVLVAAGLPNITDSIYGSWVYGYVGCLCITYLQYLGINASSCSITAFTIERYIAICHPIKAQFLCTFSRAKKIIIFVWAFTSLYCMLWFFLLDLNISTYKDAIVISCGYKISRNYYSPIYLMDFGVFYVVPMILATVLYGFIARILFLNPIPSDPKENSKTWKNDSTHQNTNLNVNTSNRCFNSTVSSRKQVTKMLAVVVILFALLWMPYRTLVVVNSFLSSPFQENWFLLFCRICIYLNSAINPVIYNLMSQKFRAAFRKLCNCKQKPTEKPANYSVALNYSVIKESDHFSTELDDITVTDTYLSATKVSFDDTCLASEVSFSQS
In short: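 Screening used HEK293 cells engineered with TRHR, with a brief 5 min room-temperature compound exposure preceding addition of TRH to 1 nM. The read-out was kinetic calcium-dye fluorescence, concentration-response from 15 doses in triplicate.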

[16] = target: Thyrotropin-releasing hormone receptor (Homo sapiens) (UniProt P34981); test: qHTS assay to identify small molecule agonists of the thyrotropin-releasing hormone receptor (TRHR) signaling pathway (AID 1346891; calls by dose curve;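 further: HEK293 cells expressing TRHR with calcium dye readout; series mostly up to about 58 µM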)
In short: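 HEK293/TRHR cells, 1500 per well, 18 h 37 °C; Ca dye 2 h 37 °C; pin-tool compound addition (agonist mode); kinetic fluorescence 3 min, 1 s reads; 15 concentrations, triplicate.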

[17] = Caspase-3/7 induction in HepG2 cells by small molecules, qHTS assay (AID 1346978); further: nearly all actives have a fitted effect of over 15% in size
In short: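 Wild-type HepG2 cells, 2,000/well, settled 5 hr at 37 C and 5% CO2, then compound-treated for 17 hr; caspase-3/7 activity read by luminescent Caspase-Glo 3/7 after 30 min at room temperature.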

[18] = target: Nuclear receptor subfamily 1 group I member 2 (Rattus norvegicus) (UniProt Q9R1A7); test: Rat pregnane X receptor (rPXR) activation by small molecules, qHTS assay (AID 1346983); details: rPXR luciferase reporter cells, One-Glo luminescence, 24 h; hits give high values; further: nearly all actives have a fitted effect of over 20% in size
Chain of Nuclear receptor subfamily 1 group I member 2 (Rattus norvegicus) (Q9R1A7 whole entry, looked up): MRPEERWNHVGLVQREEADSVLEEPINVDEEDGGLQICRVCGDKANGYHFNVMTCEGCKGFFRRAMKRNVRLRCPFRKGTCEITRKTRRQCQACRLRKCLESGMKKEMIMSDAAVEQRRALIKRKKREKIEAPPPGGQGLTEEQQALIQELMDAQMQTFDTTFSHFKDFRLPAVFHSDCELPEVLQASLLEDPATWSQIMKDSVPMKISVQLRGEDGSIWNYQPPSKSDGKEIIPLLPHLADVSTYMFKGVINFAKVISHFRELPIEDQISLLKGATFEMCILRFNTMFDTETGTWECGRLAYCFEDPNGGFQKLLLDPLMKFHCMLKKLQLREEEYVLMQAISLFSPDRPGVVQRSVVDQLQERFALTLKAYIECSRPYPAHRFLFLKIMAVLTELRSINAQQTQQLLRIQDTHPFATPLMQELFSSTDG
In short: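 Cell-based rPXR activation assay: rPXR cells, 2,000 per well, rested 5hr at 37 C, then exposed to compounds in DMSO for 24 hr at 37 C. Luciferase activity read by One-Glo luminescence after 30 min at room temperature.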

[19] = target: Nuclear receptor subfamily 1 group I member 2 (Homo sapiens) (UniProt O75469); test: CYP3A4 induction through human pregnane X receptor (PXR) by small molecules, qHTS assay (AID 1346984); further: nearly all actives have a fitted effect of over 40% in size
In short: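 qHTS, concentration-response format: HepG2 DPX-2 line, PXR/CYP3A4-luc. Exposure 24 h, 37C. Substrate Luciferin-IPA 3uM final, 3 h. Detection One-Glo, 30 min RT.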

[20] = target: Nuclear receptor subfamily 1 group I member 2 (Homo sapiens) (UniProt O75469); test: Human pregnane X receptor (PXR) activation by small molecules, qHTS assay (AID 1346985); further: nearly all actives have a fitted effect of over 40% in size
In short: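 DPX-2 cells (HepG2 co-transfected with a PXR response element and a CYP3A4-promoter luciferase construct) were seeded at 2,000 per well, rested 5 hr at 37C, then exposed to DMSO-dissolved compounds for 24 hr. Activation was read as luciferase luminescence.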
On the % scale 0 is the no-effect control and ±100 the full control effect.

c1nc[nH]n1
inactive: outcome [1] | Potency [2] | Potency [3] | Potency [4] | Potency [5] | Potency [6] | Potency [7] | Potency [8] | outcome [9] | Potency [10] | Potency [11] | Potency [12] | Potency [13] | Potency [14]

S=C1NCCN1
inactive: outcome [1] | Potency [2] | Potency [3] | Potency [4] | Potency [5] | Potency [6] | Potency [7] | Potency [8] | outcome [9] | Potency [15] | Potency [16] | Potency [10] | Potency [17] | Potency [11] | Potency [12] | Potency [13]

CNC(=O)Oc1cccc2c1OC(C)(C)O2
inactive: outcome [1] | Potency [2] | Potency [3] | Potency [4] | Potency [5] | Potency [6] | Potency [7] | Potency [8] | outcome [9] | Potency [15] | Potency [16] | Potency [10] | Potency [17] | Potency [11] | Potency [12] | Potency [14]

CC(C)NC(C)C
inactive: outcome [1] | Potency [2] | Potency [3] | Potency [4] | Potency [5] | Potency [6] | Potency [7] | Potency [8] | outcome [9] | Potency [15] | Potency [16] | Potency [10] | Potency [17] | Potency [11] | Potency [12] | Potency [13] | Potency [14] | max activation [18] -0.504% | outcome [19] | outcome [20]

ClC1C(Cl)C(Cl)C(Cl)C(Cl)C1Cl (stereo not given)
inactive: outcome [1] | Potency [2] | Potency [3] | Potency [4] | Potency [5] | Potency [6] | Potency [7] | Potency [8] | outcome [9] | Potency [15] | Potency [16] | Potency [10] | Potency [17] | Potency [11] | Potency [12]

CC(O)CCO (stereo not given)
inactive: outcome [1] | Potency [2] | Potency [3] | Potency [4] | Potency [5] | Potency [6] | Potency [7] | Potency [8] | outcome [9] | Potency [15] | Potency [16] | Potency [10] | Potency [17] | Potency [11] | Potency [12] | Potency [13] | Potency [14]

c1ccc(N=Nc2ccccc2)cc1
inactive: outcome [1] | Potency [2] | Potency [3] | Potency [4] | Potency [5] | Potency [6] | Potency [7] | Potency [8] | outcome [9] | Potency [15] | Potency [16] | Potency [10] | Potency [17] | Potency [11] | Potency [12] | Potency [13] | Potency [14]
